Vc quorum ag: inducers of Vibrio cholerae quorum light production without autoinducers; actives 0.16% (n = 350,000); V. cholerae BH1578 lux reporter, luminescence, 6 h; activation, % at 18.7 µM; in the data active = activation mostly above about 9.7%, no sharp cut-off; inconclusive = no clear call, values can overlap the other calls; inactive = mostly below about 3.7%
PrPC TRFRET: reduces human prion protein on the cell surface. P04156. cell surface PrPC, TR-FRET read-out. inhibition, % at 13.8 µM. actives 0.43% (n = 370,000). AID 720596; in the data active = inhibition above about 24%; note: 0% = median of the test wells and 100% = reference compound wells
Yp Topo-I inh: inhibitors of Yersinia pestis topoisomerase I; actives 0.064% (n = 360,000); activity, % at 10 µM; AID 504884; Y. pestis Topo-I cleavage product accumulation, plate reader; in the data active = activity above about 50%, passing the limit was not always enough; inconclusive = no clear call, values can overlap the other calls
CCHF vOTU inh: CCHFV vOTU protease inhibition | Pep-AMC fluorescence | inhibition, % at 11.5 µM | actives 0.55% (n = 370,000) | AID 651958; in the data active = inhibition above about 30%; note: 0% = vehicle wells with enzyme and 100% = no enzyme wells
PrPC TRFRET cf: confirmation of inhibitors of cell surface human prion protein. shares compounds with PrPC TRFRET. cell surface PrPC level, TR-FRET. inhibition, % at 13.8 µM. actives 65% (n = 1,500); in the data active = inhibition above about 25%
LD9 cytotox: counter-screen for PrPc inhibitors: cytotoxicity in LD9 cells; actives 29% (n = 1,500); AID 743201; shares compounds with PrPC TRFRET; inhibition, % at 13.8 µM; luminescence viability; in the data active = inhibition above about 9.5%
* hit, by the source's call; i = inactive; ? = inconclusive; / = not tested or not shown. This is a sample that favours compounds with a hit; in the whole collection about 1.1% have one here.

SMILES	Vc quorum ag	PrPC TRFRET	Yp Topo-I inh	CCHF vOTU inh	PrPC TRFRET cf	LD9 cytotox
COc1cc(C(=O)N[C@@H](C)C(=O)N2CCC3(CC2)NCCc2[nH]cnc23)cc(OC)c1OC	-0.3	24.7*	-5.5	17.4	5.5	3.7
OC(c1ccc(F)cc1)c1nc(-c2ccoc2)cs1 (stereo not drawn)	-0.3	6.5	-11.2	-5.1	/	/
COC(=O)CN1CCN(C(c2ccccc2)c2ccccc2)CC1	-0.2	-1.3	8.9	14.0	/	/
Oc1c(C=Nc2ccccc2Cl)[nH]c2ccccc12	0.5	1.2	38.3	-6.2	/	/
O=C1CCC/C1=C/Nc1ccc(Cl)cc1	0.8	-0.5	-5.9	19.1	/	/
CC(C)(C)c1csc(NC(=O)Cn2cnc3ccccc3c2=O)n1	i	35.5*	-9.9	0.4	24.9*	1.3
CCn1c(SCC(=O)N2CCN(c3ccccc3)CC2)nnc1-c1cc2cc(Cl)ccc2o1	-1.8	5.5	9.6	-3.1	/	/
O=C(NCc1ccccc1Cl)C1CCC(CNS(=O)(=O)c2cccc3cccnc23)CC1 (stereo not drawn)	/	39.1*	/	5.9	49.6*	0.5
CCN(CC)Cc1cc(C(=O)O)c(-c2ccccc2)o1	-5.5	-4.3	-10.2	-0.8	/	/
C/C(=N\NS(=O)(=O)c1ccc(C)cc1)c1cccs1	/	-2.2	2.1	0.5	/	/
CCCNC(=O)CSc1nc(COc2ccccc2)nc2ccccc12	0.1	29.2*	24.8	-12.2	40.7*	-3.3
O=C(O)c1cccc(S(=O)(=O)Nc2ccc([N+](=O)[O-])cc2O)c1	i	-5.7	2.4	3.8	/	/
COc1ccc(C(CC(=O)O)NC(=O)c2sc3ccccc3c2Cl)cc1 (stereo not drawn)	i	34.2*	2.7	10.1	38.5*	-4.1
Cn1c(=O)c(C(=O)CSc2nncs2)c(N)n(Cc2ccccc2)c1=O	i	66.0*	-1.6	26.4	64.8*	1.8
COC(=O)CSc1nc(Cc2ccccc2)nc2ccccc12	-0.3	67.7*	1.1	-7.6	91.1*	-7.2
COc1cccc(OC(=O)CSc2nnc(-c3ccccc3Br)o2)c1	-0.3	32.4*	17.1	-10.6	38.2*	1.4
C#CC[N+](C)(C)CCCCCCCCCC	-0.7	7.9	-11.8	11.1	/	/
Cc1ccc(S(=O)(=O)NCCCN2CCCC2)cc1	1.2	54.6*	0.4	12.2	-1.1	-10.3
Cc1nc(Nc2ccncc2)c2oc3ccccc3c2n1	-0.6	-5.3	-1.9	9.6	/	/
Oc1cc(Nc2ccccc2)cc2cccnc12	i	-0.1	-4.0	2.1	/	/
COc1ccc(-c2nnc(-c3ccc(Br)o3)o2)cc1OC	-0.4	59.7*	-7.9	-3.2	75.7*	-3.2
Cc1ccccc1C(=O)NC[C@@H]1CCCN2CCCC[C@H]12	i	-7.6	-1.3	-11.4	/	/
CC[C@@H]1C[C@H]2CC[C@H](O2)[C@H](C)C(=O)O[C@@H](C)C[C@@H]2CC[C@@H](O2)[C@@H](C)C(=O)O[C@H](C)C[C@H]2CC[C@H](O2)[C@H](C)C(=O)O[C@@H](C)C[C@@H]2CC[C@@H](O2)[C@@H](C)C(=O)O1	/	38.7*	/	6.7	56.1*	54.8*
CCCCn1c(N)c(N(CCOC)C(=O)c2cnccn2)c(=O)[nH]c1=O	i	-3.0	1.1	-2.8	/	/
COC(=O)Cc1c(C)c2ccc(OCC(=O)N3CCCC(C)C3)c(C)c2oc1=O (stereo not drawn)	i	26.4*	23.2	-38.7	37.8*	8.7
SMILES	Vc quorum ag	PrPC TRFRET	Yp Topo-I inh	CCHF vOTU inh	PrPC TRFRET cf	LD9 cytotox
Cc1cc(/C=C(\C#N)C(=O)Nc2ccccc2)c(C)n1-c1cccnc1	i	-4.0	13.3	-31.2	/	/
CCN(CC)C(=O)CSc1nnc(-c2ccco2)o1	/	-2.0	0.6	-3.8	/	/
CC(C)(C)C(=O)c1cnc(Nc2ccccc2Cl)s1	i	27.7*	2.7	2.4	36.1*	1.4
Cc1ccccc1NC(=S)NC(NC(=O)COc1ccccc1)C(Cl)(Cl)Cl (stereo not drawn)	-2.6	7.4	-7.0	-9.2	/	/
CNC(=O)[C@@H](NC(=O)[C@H](CC(C)C)[C@H](O)C(=O)NO)C(C)(C)C	/	60.6*	/	2.3	65.4*	-2.9
CCC(C)(C)n1nnnc1CN1CCC(c2nc3ccc(C)cc3[nH]2)CC1	-0.4	32.5*	3.2	-2.1	32.1*	0.7
O=C(Nc1ccccc1)c1ccc(CSc2ncccn2)cc1	-0.2	36.8*	8.1	3.2	38.2*	1.7
CCc1ccc(-c2nc3ccc(Br)cc3c(C(=O)O)c2C)s1	-0.5	47.8*	14.3	-9.2	83.7*	-3.2
CCCCCN1C(=O)c2cc(OC)ccc2[C@@]2(C(=O)OCC)Cc3cc(Cl)ccc3[C@@H]12	/	33.4*	/	7.7	46.6*	98.8*
CCOC(=O)c1c(C)c(C(=O)N2CCN(c3ccccc3)CC2)c(C)n1C	i	-0.4	10.0	0.0	/	/
OC(c1ccccc1)(c1ccccc1)C1CCN(CCCOc2cccnc2)CC1	/	-3.1	/	-6.5	/	/
CC(C)(C)OC(=O)[C@H](Cc1ccccc1)NC(=O)c1nc[nH]c1C(=O)N[C@@H](CCCCN)C(=O)OC(C)(C)C	i	0.2	1.1	16.3	/	/
S=C(NCc1ccc2[nH]c3c(c2c1)CCCC3)Nc1ccccc1Cl	-0.4	9.1	1.2	2.5	/	/
CC(=O)c1cccc(NC(=O)C2=CN3CCS(=O)(=O)N=C3C=C2)c1	0.4	46.1*	-1.5	1.9	45.5*	5.1
CNc1ncc(C(=O)c2ccc(Cl)cc2)s1	-0.4	62.0*	3.1	2.9	77.8*	-8.6
COCc1cc(=O)n2[nH]cc(-c3ccccc3)c2n1	-0.8	-1.7	-1.9	-59.7	/	/
COC(=O)c1cc(S(=O)(=O)N2CCN(c3ccccc3)CC2)c[nH]1	-0.1	7.8	-3.9	-1.3	/	/
CC1CCCC(C)N1C(=O)CSc1nnc(COc2ccccc2)n1-c1ccccc1 (stereo not drawn)	1.4	37.1*	3.4	9.8	34.3*	-3.9
CC(C)(C)C1CCC(=NNC(=O)CC(=O)NCc2ccccc2)CC1 (stereo not drawn)	-0.3	-1.0	-7.8	14.1	/	/
CCOC(=O)c1c(C)[nH]c(C(=O)C(C)OC(=O)c2cccc(OCc3c(C)noc3C)c2)c1C (stereo not drawn)	i	38.3*	-0.9	9.7	26.3*	5.1
CCc1ccc(N2C=C(C(=O)OC)C(c3cccc4ccccc34)C(C#N)=C2N)cc1 (stereo not drawn)	/	1.0	/	21.2	/	/
COc1ccc(OC[C@@H](O)CNC(=O)c2cccc3c2C(=O)c2ccc(Cl)cc2S3(=O)=O)cc1	-0.7	-31.3	-2.6	5.2	/	/
CCCCOCCCNC(=O)C[C@@H]1C[C@@]2(C(=O)OCC)CCCC=C2N(Cc2cccc3ccccc23)C1=O	/	2.8	/	15.0	/	/
c1ccc(-c2cc(-c3ccccc3)[n+](-c3ccccc3)c(-c3ccccc3)c2)cc1	-0.3	19.6	5.9	-4.8	/	/
Cc1ccc(S(=O)(=O)NCCNS(=O)(=O)c2ccc(C)cc2)cc1	i	3.0	2.1	6.8	/	/
S=c1nc[nH]c2c1[nH]c1ccc(Cl)cc12	2.1	42.6*	3.0	17.4	131.5*	6.6
N#Cc1ccc(NC(=O)Nc2ccc(Cl)cc2)cc1	i	26.6*	-8.6	10.9	32.4*	16.2*
Cn1c(CNC(=O)C2CCCCC2)cc2cc(Cl)ccc21	i	30.8*	6.1	9.6	35.0*	-5.3

From PubChem
